Source: PubChem BioAssay
Pf apPOL block – Pf-apPOL DNA polymerase inhibition. 210,000 tested, 0.25% active. inhibition, % at 10 µM. Recombinant Pf-apPOL, molecular beacon fluorescence, 1.5 h
mHTT-CaM PPI inh – inhibitors of human mutant huntingtin-calmodulin interaction | inhibition, % at 15 µM | AlphaScreen His-mHTT/GST-CaM binding, luminescence | 190,000 tested, 3.6% active;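 further: 0% = both proteins with DMSO and 100% = one protein alone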
Target sequence (P42858 whole entry, looked up, stated change not applied): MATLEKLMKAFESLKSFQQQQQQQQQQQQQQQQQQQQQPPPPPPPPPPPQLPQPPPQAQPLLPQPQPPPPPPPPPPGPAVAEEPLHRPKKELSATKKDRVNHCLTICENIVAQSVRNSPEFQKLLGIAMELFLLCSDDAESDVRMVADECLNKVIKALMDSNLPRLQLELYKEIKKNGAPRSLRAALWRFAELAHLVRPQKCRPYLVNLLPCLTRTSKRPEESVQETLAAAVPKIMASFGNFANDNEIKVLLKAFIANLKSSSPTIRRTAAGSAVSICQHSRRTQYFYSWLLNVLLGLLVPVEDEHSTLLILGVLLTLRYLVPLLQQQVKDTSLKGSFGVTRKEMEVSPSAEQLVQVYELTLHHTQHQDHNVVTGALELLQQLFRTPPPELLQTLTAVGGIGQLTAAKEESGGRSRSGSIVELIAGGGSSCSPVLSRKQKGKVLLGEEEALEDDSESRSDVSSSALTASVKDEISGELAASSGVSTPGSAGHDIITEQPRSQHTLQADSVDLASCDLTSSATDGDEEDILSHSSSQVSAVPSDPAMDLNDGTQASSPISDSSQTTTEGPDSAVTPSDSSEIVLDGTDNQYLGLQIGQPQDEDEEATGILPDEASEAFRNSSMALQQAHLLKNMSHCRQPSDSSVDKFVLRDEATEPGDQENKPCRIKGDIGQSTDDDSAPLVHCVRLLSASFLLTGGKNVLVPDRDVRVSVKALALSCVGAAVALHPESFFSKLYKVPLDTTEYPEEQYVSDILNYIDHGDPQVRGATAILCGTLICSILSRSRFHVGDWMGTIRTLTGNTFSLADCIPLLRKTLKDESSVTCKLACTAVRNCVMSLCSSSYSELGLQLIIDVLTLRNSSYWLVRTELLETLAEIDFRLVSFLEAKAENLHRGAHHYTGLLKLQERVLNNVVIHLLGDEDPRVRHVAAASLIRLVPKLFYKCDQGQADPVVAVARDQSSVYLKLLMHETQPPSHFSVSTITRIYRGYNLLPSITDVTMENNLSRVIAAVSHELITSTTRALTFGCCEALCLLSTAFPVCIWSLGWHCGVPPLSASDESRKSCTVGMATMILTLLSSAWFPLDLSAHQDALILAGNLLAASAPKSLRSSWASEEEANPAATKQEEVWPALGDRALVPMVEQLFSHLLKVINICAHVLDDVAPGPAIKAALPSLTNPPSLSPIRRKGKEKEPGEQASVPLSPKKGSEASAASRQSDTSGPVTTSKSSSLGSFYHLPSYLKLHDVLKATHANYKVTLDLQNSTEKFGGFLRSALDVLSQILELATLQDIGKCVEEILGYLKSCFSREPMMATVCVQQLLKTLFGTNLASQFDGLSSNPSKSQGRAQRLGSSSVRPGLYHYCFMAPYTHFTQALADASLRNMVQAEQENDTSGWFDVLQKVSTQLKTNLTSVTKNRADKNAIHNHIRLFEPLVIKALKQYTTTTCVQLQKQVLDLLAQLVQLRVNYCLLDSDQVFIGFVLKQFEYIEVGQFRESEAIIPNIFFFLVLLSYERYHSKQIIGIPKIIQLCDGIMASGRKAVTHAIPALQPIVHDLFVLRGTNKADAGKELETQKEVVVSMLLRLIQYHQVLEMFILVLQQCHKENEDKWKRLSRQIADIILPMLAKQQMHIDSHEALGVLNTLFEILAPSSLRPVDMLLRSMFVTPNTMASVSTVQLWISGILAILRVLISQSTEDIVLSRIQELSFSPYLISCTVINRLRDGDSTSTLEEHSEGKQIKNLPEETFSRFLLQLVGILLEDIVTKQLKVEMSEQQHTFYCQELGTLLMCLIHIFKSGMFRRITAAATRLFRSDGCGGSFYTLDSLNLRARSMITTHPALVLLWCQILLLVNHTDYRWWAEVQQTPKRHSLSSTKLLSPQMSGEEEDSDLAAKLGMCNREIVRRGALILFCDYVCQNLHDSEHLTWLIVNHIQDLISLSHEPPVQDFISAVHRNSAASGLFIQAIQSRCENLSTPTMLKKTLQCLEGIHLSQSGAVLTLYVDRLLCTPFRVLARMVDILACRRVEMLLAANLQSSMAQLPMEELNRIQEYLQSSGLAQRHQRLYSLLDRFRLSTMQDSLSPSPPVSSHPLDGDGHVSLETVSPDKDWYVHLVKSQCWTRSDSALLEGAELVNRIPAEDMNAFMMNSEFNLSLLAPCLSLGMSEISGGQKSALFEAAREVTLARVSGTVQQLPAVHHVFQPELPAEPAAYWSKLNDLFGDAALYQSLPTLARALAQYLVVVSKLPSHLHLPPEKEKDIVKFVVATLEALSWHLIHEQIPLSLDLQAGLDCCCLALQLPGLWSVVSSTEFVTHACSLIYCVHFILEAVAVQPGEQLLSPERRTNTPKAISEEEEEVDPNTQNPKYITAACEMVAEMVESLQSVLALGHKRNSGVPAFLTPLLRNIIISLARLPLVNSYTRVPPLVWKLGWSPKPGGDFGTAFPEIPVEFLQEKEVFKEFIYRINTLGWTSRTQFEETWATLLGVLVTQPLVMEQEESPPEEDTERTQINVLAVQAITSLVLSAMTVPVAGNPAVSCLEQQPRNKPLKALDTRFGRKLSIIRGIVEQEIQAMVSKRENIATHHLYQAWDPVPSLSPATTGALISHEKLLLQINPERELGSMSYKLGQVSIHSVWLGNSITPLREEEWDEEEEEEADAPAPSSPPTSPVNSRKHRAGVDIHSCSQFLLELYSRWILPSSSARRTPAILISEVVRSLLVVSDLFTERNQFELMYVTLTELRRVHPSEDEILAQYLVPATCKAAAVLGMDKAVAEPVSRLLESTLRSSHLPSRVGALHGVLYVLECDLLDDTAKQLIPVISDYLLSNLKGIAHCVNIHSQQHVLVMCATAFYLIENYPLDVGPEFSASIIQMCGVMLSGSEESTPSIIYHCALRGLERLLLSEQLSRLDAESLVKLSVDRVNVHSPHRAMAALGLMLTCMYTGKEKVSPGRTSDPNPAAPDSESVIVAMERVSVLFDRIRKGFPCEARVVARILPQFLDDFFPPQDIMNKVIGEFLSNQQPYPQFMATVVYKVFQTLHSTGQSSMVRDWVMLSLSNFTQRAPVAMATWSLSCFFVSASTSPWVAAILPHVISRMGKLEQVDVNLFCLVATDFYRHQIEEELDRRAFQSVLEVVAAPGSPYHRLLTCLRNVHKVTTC
An asterisk follows results filed as active; . = no result given. This is a sample that favours compounds with a hit; in the whole collection about 3.5% have one here. No stated cut-off is given here; in the data, active means inhibition above about 50%; inactive means the rest.

SMILES	Pf apPOL block	mHTT-CaM PPI inh
O=C(c1ccc2c(c1)OCO2)N1CCC(CCOCc2ccccc2F)CC1	-1.4	-6.1
COc1ccc(C2CC(=O)Oc3c(C(C)C)ccc(C)c32)cc1 (stereo not drawn)	-7.1	-35.5
Cc1ccc(S(=O)(=O)Nc2ccc(N(C)C)cc2)cc1	-55.7	54.6*
O=C(NCc1cc(-c2ccco2)on1)c1ccc(F)c(F)c1	0.6	-3.5
O=C(NCc1ccco1)c1cc(-c2ccc(Br)s2)nc2ccccc12	-4.4	35.0
Cc1ccccc1C1C2=C(CC(C)(C)CC2=O)NC2=C1C(=O)CC(C)(C)C2	-8.5	1.5
CCC(=O)NC(c1ccc(C(C)C)cc1)c1cc([N+](=O)[O-])c2cccnc2c1O (stereo not drawn)	-7.6	100.0*
COCCNC(=O)c1ccc(NC(=O)C2CC2)cc1N1CCCCCC1	3.9	-6.5
CC1(C)C2CCC1(C)C(OCC(O)CN1CCN(c3cccc(C(F)(F)F)c3)CC1)C2 (stereo not drawn)	-5.4	93.3*
COc1ccc(Br)cc1CNc1ccc2c(c1)OCO2	-6.9	98.1*
O=C1NC(=Nc2ccccc2)S/C1=C\c1ccc(-c2cccc(C(=O)O)c2)o1	2.6	6.0
c1ccc(-c2cc(-c3ccccc3)c(N3CCCC3)nn2)cc1	-6.2	.
O=C(NCc1ccc2c(c1)OCO2)C(=O)NCC(O)c1cccs1 (stereo not drawn)	-1.5	-15.9
N#CCSc1nc2ccc(N)cc2s1	-6.2	15.1
Cc1nn(CCCC(=O)Nc2c(Cl)cccc2Cl)c(C)c1[N+](=O)[O-]	-6.5	1.0
O=C(NCCCN1CCCC1)c1ccc(N2CCNC(c3ccccc3)C2)nc1 (stereo not drawn)	-3.1	55.7*
O=C1CC(Cc2ccc(Cl)cc2)C(=O)N1CCc1ccc2c(c1)OCO2 (stereo not drawn)	-0.1	-7.6
COc1ccccc1Cc1noc(C2CN(C(=O)C(C)(C)Oc3ccc(Cl)cc3)C2)n1	-4.0	70.3*
COc1ccc(CCNc2ccc(C)cc2)cc1	-4.4	70.6*
O=C(/C=C/c1ccc(Cl)cc1)Nc1cccc(C(F)(F)F)c1	0.1	-73.0
OCc1nc2ccccc2n1Cc1ccc(Cl)c(Cl)c1	1.3	72.7*
COc1cccc2c1OC(c1cccc(Cl)c1)N1N=C(c3ccco3)CC21 (stereo not drawn)	-28.2	12.0
O=C1CSC(c2ccccc2Br)N1c1cc(Cl)ccc1O (stereo not drawn)	-3.0	7.0
O=C(CN1C(=O)CCCc2ccccc21)N1CCN(c2cccc(C(F)(F)F)c2)CC1	-1.3	16.2
O=C(Nc1ccc2c(c1)OCCO2)c1c[nH]c2ncccc12	10.4	11.4
SMILES	Pf apPOL block	mHTT-CaM PPI inh
N=C1S/C(=C\c2ccccc2)C(=O)N1c1ccc(F)cc1	1.6	0.0
CCC1CCCCN1C(=O)c1cc2cc3ccc(OC)cc3nc2o1 (stereo not drawn)	-4.2	-4.0
Cc1nc2ccccc2c(=O)n1-c1cccc(NC(=O)c2ccccc2C(F)(F)F)c1	8.2	11.9
CC(=O)C1=C(C)NC(SCC(=O)c2ccc([N+](=O)[O-])cc2)=C(C#N)C1c1ccccc1 (stereo not drawn)	-4.0	59.4*
COc1cccc(CN2CCc3nc(Nc4ccc5c(c4)OCO5)ncc3C2)c1	2.9	83.7*
COc1cccc(/C=C2/C(=O)N(c3cccc(Cl)c3)N=C2C)c1	-3.3	96.0*
COc1ccc(N=C2C(=O)Nc3cc(Br)c(C)cc32)cc1	-3.1	66.0*
CCOc1cccc2c1OC(c1ccc(OC)c(OC)c1)N1N=C(c3ccc(C)o3)CC21 (stereo not drawn)	-15.6	63.0*
Cc1c(-c2ccc(C=O)o2)ccc([N+](=O)[O-])c1C	-9.6	9.9
O=S(=O)(NC12CC3CC(CC(C3)C1)C2)c1cccs1	.	-6.4
N#Cc1ccc(C(=O)N2CSCC2C(=O)NCCc2cscn2)cc1 (stereo not drawn)	-3.0	1.3
CCOc1ccc(N2COc3ccc(OC)cc3C2)cc1	-4.7	51.0*
COc1ccccc1N1CCN(C(=O)c2cn3c(n2)CCCC3)CC1	-2.0	13.8
CCCNC(=O)N1CCc2cn(CCOC)c3cccc(c23)C1	-1.6	-5.8
C1=CC2c3cccc4c3N(CC2C1)CC1CC=CC41 (stereo not drawn)	.	39.8
Cc1ccccc1NC(=O)CN(C)S(=O)(=O)c1ccc2[nH]c3c(c2c1)CCCC3	-3.8	14.3
CCCC(=O)NC(c1ccc(N(C)C)cc1)c1cc(Cl)c2cccnc2c1O (stereo not drawn)	-1.7	43.0
COc1ccc(-c2nnc(NC(=O)CN3C(=O)c4ccccc4C3=O)o2)c(OC)c1	3.6	51.6*
CCCNC(=O)c1ccc2ncc3c(=O)n(-c4ccc(F)cc4)[nH]c3c2c1	0.4	11.9
Cc1c(C)c2cc3c(-c4ccc(Cl)cc4)coc3cc2oc1=O	90.9*	-1.0
O=C1C(=Nc2cccc(F)c2)c2ccccc2N1CN1CCN(c2ccc([N+](=O)[O-])cc2)CC1	-0.1	11.0
Cc1sc2nc(SCC(=O)c3ccc(O)c(O)c3)[nH]c(=O)c2c1C	-0.7	68.0*
CCC(Sc1nncn1C)C(=O)Nc1ccc(Cl)cc1 (stereo not drawn)	1.2	-3.9
CCCNC(=O)N1CCC2(C1)C(=O)N(C)c1ccccc12 (stereo not drawn)	-5.5	-8.4
COc1ccc(C2CC(=O)Nc3n[nH]c(-c4ccc(Cl)cc4)c32)c(OC)c1 (stereo not drawn)	-2.7	38.8
SMILES	Pf apPOL block	mHTT-CaM PPI inh
CCOC(=O)C1CCN(C(=O)c2nnn(-c3ccccc3Cl)c2-c2ccccn2)CC1	-8.6	-3.6
COC(=O)c1cccc(C(=O)N2CCN(c3cc(Cl)ccc3C)CC2)n1	-1.6	96.8*
COc1ccc(NC(=O)CN2CCN(C3c4ccccc4-c4ccccc43)CC2)cc1Cl	1.4	40.0
COc1ccc(C(=O)NCc2nnc3n2CCCC3)cc1F	1.0	-1.3
Brc1ccc2[nH]c3nc4ccccc4nc3c2c1	0.7	-3.0
O=c1[nH]c(CNC2CC2)nc2sc3c(c12)CCN(Cc1ccccc1)C3	2.6	28.4
O=C(c1ccnc(-c2cccs2)c1)N1CCCCCC1	-8.0	-3.7
Cc1onc(-c2c(Cl)cccc2Cl)c1C(=O)n1cnc2ccccc21	42.1	8.1
COc1ccc(Nc2ncc3c(n2)CCN(Cc2ccc(N(C)C)cc2)C3)c(OC)c1	-6.7	35.7
CCOC(=O)C1CCN(C(=O)CCc2csc(NC(=O)NC3CCCCC3)n2)CC1	-2.8	-10.6
Fc1ccc(N=Cc2ccccc2)cc1	8.9	.
CCNc1nc(NCC)nc(OCCNS(=O)(=O)c2cc(C)ccc2C)n1	89.0*	1.0
CN1CCN(C(=O)C2CCN(c3nc4ccc(-c5cccnc5)nc4s3)CC2)CC1	-0.5	7.0
CCN(CC)C(=O)CC[C@H]1CC[C@]2(CCCN(S(=O)(=O)c3ccccc3)C2)O1	-5.8	98.5*
O=C(Cc1csc(NC(=O)c2cccs2)n1)NO	72.3*	15.2
CCOc1ccc(C(=O)N2CCN(c3c(Cl)cccc3[N+](=O)[O-])CC2)cc1	-4.8	28.6
CCSc1nnc(NC(=O)c2ccc(OCc3nc(C)cs3)cc2)s1	-2.8	-12.8
COc1cc(/C=C2/C(=O)N(c3ccc(Cl)c(Cl)c3)N=C2C)cc(OC)c1O	1.9	67.0*
O=C1C2C3C=CC(CC3)C2C(=O)N1c1ccccc1Br (stereo not drawn)	-2.6	-6.0
